Data on 22 molecules can be found in PubChem BioAssay.

Unmarked numbers belong to inactive results. The rule behind the calls is not given here.

For the assay, the target named is Pantothenate synthetase (Mycobacterium tuberculosis (strain ATCC 25618 / H37Rv)) (UniProt P9WIL5). As to the kind of experiment: Recombinant Mtb pantothenate synthetase (PanC) inhibitors, coupled enzyme, confirmatory (AID 375).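 Note: 0% = full reaction with vehicle and 100% = no enzyme background.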 The settings on record: coupled enzyme assay; at 10 µM, hits give high values.
Pantothenate synthetase (Mycobacterium tuberculosis (strain ATCC 25618 / H37Rv)), sequence (P9WIL5 whole entry, looked up): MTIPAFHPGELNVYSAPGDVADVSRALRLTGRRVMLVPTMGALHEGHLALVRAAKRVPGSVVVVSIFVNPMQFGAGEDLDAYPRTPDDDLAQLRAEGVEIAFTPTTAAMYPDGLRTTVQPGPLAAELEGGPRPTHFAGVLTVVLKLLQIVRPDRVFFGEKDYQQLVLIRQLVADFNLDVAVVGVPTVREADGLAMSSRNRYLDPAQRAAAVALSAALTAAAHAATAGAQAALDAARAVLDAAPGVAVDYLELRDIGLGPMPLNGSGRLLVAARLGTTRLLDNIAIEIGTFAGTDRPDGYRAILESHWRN
Usually inhibition stands for how much of the control response was suppressed. In the case of `COc1ccc(C(=O)NCCSc2ccccn2)cc1`, the inhibition is 5%.
`O=C(NCc1ccccn1)Nc1ccc2c(c1)OCO2`: the inhibition was 4%.
Take `CCn1cc(C(=O)NC2CCc3ccccc32)c(=O)c2ccc(C)nc21` (configuration not stated): the inhibition was 0%.
As to `Cc1c(C(=O)NCc2ccccn2)oc2ccccc12`, the inhibition is 0%.
With `O=C(CS(=O)CC(=O)Nc1cccc2c1CCCC2)Nc1ccc(F)cc1` (configuration not stated), the inhibition is 0%.
Next, `Cn1nnnc1SCC(=O)NCc1ccco1`: 5%.
With `CN1CCN(CC(=O)Nc2ccc(Cl)cc2Cl)CC1`, the inhibition was 3%.
Next, `COCC(=O)N(Cc1ccccc1)c1ccccn1`: 4%; `CC(n1cnnn1)C12CC3CC(CC(C3)C1)C2` (configuration not stated): 8%; `C=C(C)Cn1c(CCCNC(=O)C(C)(C)C)nc2ccccc21`: 0%.
Consider `CC(=O)Nc1ccc(S(=O)(=O)N2CCN=C2C)cc1`, for which the inhibition is 3%.
To `COCCN1Cc2cccc(C(=O)Nc3cccnc3)c2C1=O` belongs 1%; to `CCCn1c(-c2ccc(F)cc2)cnc1SCC(=O)O`, 0%.
On to `Cc1nnc(N(C)C(=O)c2cccnc2)s1`, for which the inhibition was 0%.
With `COC(C)(C)c1cc(C(C)(C)C)nc(N)n1`, the inhibition was 0%.
Next, `CCOCCCNC(=O)c1c[nH]c2ccc(S(=O)(=O)Nc3cccc(OC)c3)cc2c1=O`: 0%.
Take `O=c1c2cc(N3CCOCC3)ccc2[nH]c(=S)n1CCCN1CCCCC1`: the inhibition is 1%.
As to `CCOC(=O)CCC(=O)c1c(C)oc2ccc(OC)cc12`, the inhibition was 4%.
To `C=CCSc1nnc(-c2ccc(Cl)cc2Cl)o1` belongs 5%.
Consider `Cn1c(=O)c2c(ncn2CC(O)CO)n(C)c1=O` (configuration not stated), for which the inhibition was 0%.
Regarding `COc1ccc(C)cc1NC(=O)C1CCN(S(=O)(=O)c2cccc3cccnc23)CC1`, the inhibition is 19%.
Next, `CN(C)CCSc1nnc2sc3ccccc3n12`: 8%.
